# Test results: PubChem BioAssay (NCATS)
# Unmarked numbers belong to inactive results. Inconclusive results are not listed. Where a call stands in place of a potency, no number is given. Active and inactive are the calls of the source. Unless noted, calls follow the shape of the dose curve; as a rule, active = well fitted curve in the direction sought with a large enough effect; inconclusive = small, poorly fitted or top-dose-only effect, or another doubt; inactive = no such curve, though single readings can be large; an effect the other way counts as inactive or inconclusive.
# How the values were obtained:
# [1] = system: Zika virus NS2B-NS3 protease; experiment: Primary screen GU AMC qHTS for Zika virus inhibitors (AID 1347154); also: nearly all actives have a fitted effect of over 70% in size
# Procedure, shortened: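 Unlinked Zika NS2B hydrophilic domain/NS3 protease domain noncovalent complex (25 nM final) in 10 mM Tris-HCl pH 8.0, 0.01% Tween 20, with AMC peptide substrate. Fluorescence (ex 340, em 450 nm) change over 15 min, room temperature; percent inhibition fitted to 4-parameter Hill equation.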
# [2] = Counterscreen qHTS for small molecule stabilizers of the endoplasmic reticulum resident proteome: GLuc-NoTag assay (AID 1508627); also: potency is read from the fitted curve at half-maximal effect
# Procedure, shortened: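 Secreted GLuc lacking the SERCaMP modification is measured in SH-SY5Y cells exposed to compound for 19 h and then to thapsigargin (100 nM, 4 h) to deplete ER calcium; hits retested at 11 concentrations, up to 76.6 uM.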
# [3] = system: Zika virus NS2B-NS3 protease (linked construct); experiment: Primary screen NINDS Rhodamine qHTS for Zika virus inhibitors (AID 1347160); also: nearly all actives have a fitted effect of over 55% in size
# Procedure, shortened: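 Rhodamine110-peptide cleavage (1.5 µM substrate) by 25 nM linked NS2B-NS3 enzyme at pH 8.0 (Tris, Tween 20), after 15 min RT preincubation with compounds; 15-min fluorescence change normalized to controls and Hill-fitted.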
# [4] = OV-SAHO Cancer Cell Toxicity qHTS against the NCATS CANVASS Library (AID 1347348); also: series mostly up to about 38 µM; nearly all actives have a fitted effect of over 55% in size
# Procedure, shortened: (§1)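 Cells were seeded at 1000 per well, allowed 4 h at 37 degrees C/5% CO2, then pin-treated with an 11-point compound series. After 72 h, viability was read as CellTiter-Glo luminescence following 15min at room temperature.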
# [5] = U-118MG Cancer Cell Toxicity qHTS against the NCATS CANVASS Library (AID 1347351); also: series mostly up to about 38 µM
# Procedure, shortened: as §1
# [6] = UWB1.289-WTBRCA1 Cancer Cell Toxicity qHTS against the NCATS CANVASS Library (AID 1347354); also: potency is read from the fitted curve at half-maximal effect
# Procedure, shortened: (§2)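 First, 1000 cells go into each well and rest for 4 hours. Next, an 11-point dilution range is pinned in. Plates then incubate 72 hours before CellTiter-Glo addition and luminescence reading.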
# [7] = HEK-293 Cancer Cell Toxicity qHTS against the NCATS CANVASS Library (AID 1347355); also: potency is read from the fitted curve at half-maximal effect; nearly all actives have a fitted effect of over 65% in size
# Procedure, shortened: as §2
# [8] = HPAF-II 24hr Apoptosis Induction qHTS against the NCATS CANVASS Library (AID 1347356)
# Procedure, shortened: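 Cells seeded at 500 per well, then compounds pin-transferred in an 11-point concentration series. After 24 hours at 37 degrees C, Caspase-Glo 3/7 was added and luminescence measured following 15 min at room temperature.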
# [9] = HEK293 18hr Apoptosis Induction qHTS against the NCATS CANVASS Library (AID 1347357)
# Procedure, shortened: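 HEK293 cells (500 per well, DMEM with 10% FBS) were treated with natural products, incubated 18 hours at 37 degrees C, then caspase-3/7 activity was read by Caspase-Glo luminescence after 15 min at room temperature.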
# [10] = HEK293 24hr Apoptosis Induction qHTS against the NCATS CANVASS Library (AID 1347359)
# Procedure, shortened: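 HEK293 cells (500/well, DMEM + 10% FBS) were exposed to compounds in an 11-point series for 24 hours at 37 degrees C, then caspase-3/7 activity was read by Caspase-Glo DEVD luciferase luminescence after 15 min.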
# [11] = HPAF-II 18hr Apoptosis Induction qHTS against the NCATS CANVASS Library (AID 1347360)
# Procedure, shortened: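 HPAF-II cells (500/well, DMEM + 10% FBS) were exposed to compounds for 18 hours at 37 degrees C. Caspase-3/7 activity was then read by Caspase-Glo 3/7 luminescence after 15 min at room temperature.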
# [12] = HEK293 12hr Apoptosis Induction qHTS against the NCATS CANVASS Library (AID 1347361)
# Procedure, shortened: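 Read-out: Caspase-Glo 3/7 luminescence (DEVD substrate), 15 min RT. Preceded by 12 h compound exposure of HEK293, 500 cells/well, 11-pt qHTS titration; doxorubicin titration as control.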
# [13] = biological target: Luciferin 4-monooxygenase (Photinus pyralis) (UniProt P08659); experiment: Firefly luciferase counterscreen qHTS: Assay Interference Panel against the NCATS CANVASS Library (AID 1347363); also: series mostly up to about 57 µM
# Luciferin 4-monooxygenase (Photinus pyralis), sequence (P08659 whole entry, looked up): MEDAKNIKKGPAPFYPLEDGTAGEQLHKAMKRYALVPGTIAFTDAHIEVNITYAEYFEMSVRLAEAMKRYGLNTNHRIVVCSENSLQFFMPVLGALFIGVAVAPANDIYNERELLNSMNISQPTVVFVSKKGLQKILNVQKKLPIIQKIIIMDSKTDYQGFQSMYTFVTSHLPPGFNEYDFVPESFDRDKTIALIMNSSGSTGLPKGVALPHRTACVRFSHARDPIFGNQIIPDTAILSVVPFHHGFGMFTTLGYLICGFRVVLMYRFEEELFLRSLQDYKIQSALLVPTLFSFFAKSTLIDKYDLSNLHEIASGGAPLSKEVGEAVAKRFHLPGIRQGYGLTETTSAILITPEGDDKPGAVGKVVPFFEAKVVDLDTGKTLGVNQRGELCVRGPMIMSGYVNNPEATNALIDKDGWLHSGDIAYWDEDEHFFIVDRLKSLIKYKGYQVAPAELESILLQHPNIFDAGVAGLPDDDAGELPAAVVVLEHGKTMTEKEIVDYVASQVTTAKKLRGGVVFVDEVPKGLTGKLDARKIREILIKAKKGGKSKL
# Procedure, shortened: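 Purified P. pyralis luciferase was added to compounds (11-point series) preincubated 15 min at room temperature with substrate containing 0.013 mM D-luciferin and 0.013 mM ATP; luminescence was read after 5 min.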
# [14] = KB-8-5-11 Cancer Cell Toxicity qHTS against the NCATS CANVASS Library (AID 1347364); also: potency is read from the fitted curve at half-maximal effect; nearly all actives have a fitted effect of over 75% in size
# Procedure, shortened: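 Terse: KB-8-5-11, 500 cells/well, 72 hr, 37C/5% CO2, 11-pt titration, CellTiter-Glo readout; confirmatory runs ± 1uM tariquidar in medium.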
# [15] = KB-3-1 Cancer Cell Toxicity qHTS against the NCATS CANVASS Library (AID 1347366); also: potency is read from the fitted curve at half-maximal effect; nearly all actives have a fitted effect of over 75% in size
# Procedure, shortened: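 KB-3-1 cells (500 cells/well) in DMEM + 10% FBS were treated with compounds for 72 hr at 37C, 5% CO2. Viability was read as CellTiter-Glo luminescence after 10 minutes at room temperature.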
# [16] = qHTS for ATAD5 Agonist screened against the NCATS CANVASS Library (AID 1347367);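 also: luciferase reporter driven by ATAD5 which rises upon DNA damage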
# Procedure, shortened: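 HEK293T cells stably carrying an ATAD5-controlled luciferase reporter (2000 cells/well) attached for 5 hr, then received compounds in an 11-point series for 16hr at 37C. Luminescence was read after a 30 min room-temperature reagent step.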
# [17] = G06 Cancer Cell Toxicity qHTS against the NCATS CANVASS Library (AID 1347368); also: potency is read from the fitted curve at half-maximal effect; nearly all actives have a fitted effect of over 60% in size
# Procedure, shortened: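 Cells were plated at 500 per well, then compounds were added over an 11-point range. After 72 hr at 37C, CellTiterGlo was added and luminescence measured as ATP content.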
# [18] = MCF7 Cancer Cell Toxicity qHTS against the NCATS CANVASS Library (AID 1347369); also: series mostly up to about 46 µM
# Procedure, shortened: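 MCF7, 500 cells/well; cpds 11-pt qHTS; 72 hr, 37C/5% CO2; CellTiterGlo ATP luminescence.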
# [19] = biological target: Nuclear receptor subfamily 1 group I member 3 (Homo sapiens) (UniProt Q14994); experiment: qHTS for Constitutive Androstane Receptor (CAR) Antagonist screened against the NCATS CANVASS Library (AID 1347372); also: potency is read from the fitted curve at half-maximal effect
# Nuclear receptor subfamily 1 group I member 3 (Homo sapiens), sequence (Q14994 whole entry, looked up): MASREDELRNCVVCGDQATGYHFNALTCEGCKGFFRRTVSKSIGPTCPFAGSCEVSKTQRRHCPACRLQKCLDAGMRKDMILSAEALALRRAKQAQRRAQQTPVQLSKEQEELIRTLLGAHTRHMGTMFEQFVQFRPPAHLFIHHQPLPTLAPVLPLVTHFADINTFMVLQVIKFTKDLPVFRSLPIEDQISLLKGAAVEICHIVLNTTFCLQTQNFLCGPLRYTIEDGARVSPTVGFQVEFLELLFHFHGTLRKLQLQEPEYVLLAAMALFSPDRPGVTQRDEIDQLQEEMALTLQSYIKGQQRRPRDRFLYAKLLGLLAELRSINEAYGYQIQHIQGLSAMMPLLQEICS
# Procedure, shortened: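 Cells were seeded and left 4hr to attach, then received compound at 11 concentrations and 50 nM CITCO. Following 24hr incubation, fluorescence viability and luciferase luminescence were read sequentially.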
# [20] = biological target: Nuclear receptor subfamily 1 group I member 3 (Homo sapiens) (UniProt Q14994); experiment: qHTS for Constitutive Androstane Receptor (CAR) Agonist screened against the NCATS CANVASS Library (AID 1347373);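 also: every well also contained 1.5 µM PK11195 alongside the test compound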
# Procedure, shortened: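 Cells were plated and allowed to attach for 4hr, then dosed with compound in an 11-point series alongside 1.5uM PK11195. After 24hr at 37C, viability was measured fluorometrically and CAR-driven CYP2B6 reporter luminescence was recorded.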
# [21] = qHTS for Hypoxia signaling pathway (HIF-1) antagonists against the NCATS CANVASS Library (AID 1347374); also: potency is read from the fitted curve at half-maximal effect; nearly all actives have a fitted effect of over 60% in size
# Procedure, shortened: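 Antagonism scored as loss of CoCl2-driven (60 uM stock added) HRE beta-lactamase signal, read by CCF4 FRET at 460/530 nm. Compounds were tested in an 11-point series on ME-180 reporter cells for 17 hrs at 37C, with parallel CellTiter-Glo cytotoxicity.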
# [22] = qHTS for Hypoxia signaling pathway (HIF-1) agonists against the NCATS CANVASS Library (AID 1347375)
# Procedure, shortened: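 Cells plated and rested 5 h, compounds pinned in DMSO across 11 concentrations, incubated 17 h at 37C, loaded with CCF4-AM for 2 h, fluorescence read at 460 and 530 nm, then CellTiter-Glo luminescence measured for viability and normalization.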
# [23] = 10-beta competent E. coli microbial cell viability qHTS against the NCATS CANVASS Library (AID 1347376); also: series mostly up to about 46 µM
# Procedure, shortened: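 Bacterial suspension diluted to 0.2 OD was dosed with compounds, 11-point series, then held overnight at 37C. BacTiter-Glo reagent was added, and after 20 min at room temperature ATP-dependent luminescence was measured.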
# [24] = DH5-alpha competent E. coli microbial cell viability qHTS against the NCATS CANVASS Library (AID 1347377); settings: outcome: dose series up to 46.1 µM
# Procedure, shortened: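 Bacteria were dispensed at 0.2 OD, then compounds were pin-transferred. Plates were incubated overnight at 37C, after which BacTiter-Glo was added and luminescence measured 20 min later.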
# [25] = qHTS for Inflammasome Signaling Inhibitors: IL-1-beta AlphaLISA screen against the NCATS CANVASS Library (AID 1347379);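 also: human THP-1 cells primed with LPS then triggered with ATP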
# Procedure, shortened: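 Secreted IL-1B from human THP-1 cells quantified by AlphaLISA 16 hr after compound addition (final up to 57.5 uM). A 1 hr compound pretreatment preceded inflammasome activation with 250 ng/mL LPS plus 1.25 mM ATP (final).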
# [26] = Inflammasome Signaling qHTS Counterscreen: IL-1-beta AlphaLISA counterscreen against the NCATS CANVASS Library (AID 1347381);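 also: cell-free check with purified IL-1β in medium and no THP-1 cells; series mostly up to about 57 µM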
# Procedure, shortened: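 Purified IL-1-beta (4 pg/well) + compound, 11-pt conc. series; acceptor beads 6 ug/mL + biotin-Ab 0.6 nM final, 1 h RT; SA-donor 24 ug/ml final, 30 min dark RT; read ex 680/em 615.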
# [27] = qHTS for activators of dead-cell proteases activity screened against the NCATS CANVASS Library (AID 1347392);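 also: luminescence from protease leaking out of membrane-damaged cells cleaving impermeant substrate; rising signal means more cytotoxicity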
# Procedure, shortened: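 Cytotoxicity in HepG2 cells was assessed by released protease cleaving AAF-aminoluciferin, with luminescence as signal. Exposure lasted 5 h at 37C across an 11-point series.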
# [28] = Vero-766 cells viability qHTS against the NCATS CANVASS Library: Counterscreen for Zika virus inhibition assay (AID 1347394); also: potency is read from the fitted curve at half-maximal effect; nearly all actives have a fitted effect of over 60% in size
# Procedure, shortened: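 Uninfected Vero 766 (African green monkey) cells, 1000/well, attached overnight, then exposed 72 h at 37C to compounds (11-point qHTS). Viability read by CellTiter-Glo luminescence; media-only wells served as 100% inhibition.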
# [29] = Redox Reaction Profiling qHTS: Assay Interference Panel against the NCATS CANVASS Library (AID 1347401)
# Procedure, shortened: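 Quantitative HTS over an 11-point series was run in HEPES pH 7.3 with 50 mM NaCl, 200 uM DTT and 5 uM resazurin. Initial and 15-min resorufin fluorescence readings were taken.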
# [30] = qHTS for inhibitors of Rabies Virus screened against the NCATS CANVASS Library (AID 1347402; calls by dose curve; also: series mostly up to about 46 µM)
# [31] = Primary qHTS for small molecule stabilizers of the endoplasmic reticulum resident proteome: Secreted ER Calcium Modulated Protein (SERCaMP) assay (AID 1508630)
# Procedure, shortened: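 The SH-SY5Y reporter protocol was run at 3 concentrations up to 38.3 uM (primary) or 11 concentrations (follow-up): 16 h compound, 100 nM thapsigargin for 4 h, then extracellular luciferase luminescence.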
smiles,measurement,setting,value
CN1C2CCC1CC(OC(c1ccc(F)cc1)c1ccc(F)cc1)C2 (configuration not stated),Potency,[1],inactive
same,Potency,[2],22.4 µM (active)
C=C1[C@@H](C)[C@H]2[C@H](Cc3ccccc3)NC(=O)[C@]23OC(=O)/C=C/[C@H](O)CCC[C@@H](C)C/C=C/[C@H]3[C@@H]1O,Potency,[1],inactive
same,Potency,[3],inactive
same,Potency,[4],inactive
same,Potency,[5],inactive
same,Potency,[6],13.3 µM (active)
same,Potency,[7],9.35 µM (active)
same,outcome,[8],inactive
same,Potency,[9],inactive
same,Potency,[10],inactive
same,outcome,[11],inactive
same,Potency,[12],inactive
same,outcome,[13],inactive
same,Potency,[14],9.35 µM (active)
same,Potency,[15],4.69 µM (active)
same,Potency,[16],inactive
same,Potency,[17],2.35 µM (active)
same,Potency,[18],inactive
same,Potency,[19],8.31 µM (active)
same,outcome,[20],inactive
same,Potency,[21],2.11 µM (active)
same,Potency,[22],inactive
same,outcome,[23],inactive
same,outcome,[24],inactive
same,Potency,[25],inactive
same,outcome,[26],inactive
same,Potency,[27],inactive
same,Potency,[28],13.2 µM (active)
same,Potency,[29],inactive
same,outcome,[30],inactive
same,Potency,[31],inactive
